From PubChem BioAssay (EPA / NIEHS) come the findings set out here.

Holding throughout (settings): mRNA level, 48 h; actives raise or lower the signal
Read-out in experiment [1]: Early growth response protein 1 (EGR1) transcription factor, EGR1 (gene 1958)
Briefly: LTEA_HepaRG_EGR1: Life Technologies and Expression Analysis (LTEA) Assay for Early growth response protein 1 (EGR1) transcription factor using HepaRG (AID 2283490). The method in brief: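 Differentiated human HepaRG cells in serum-free induction medium were exposed in duplicate for 48 h to eight concentrations (top 100 uM, half-log steps) in 0.5% DMSO. EGR1 mRNA was quantified by qRT-PCR, normalized to ACTB, GAPDH and POLR2A, and fitted bidirectionally versus DMSO.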

Read-out in experiment [2]: Ezrin (EZR), EZR (gene 7430)
Briefly: LTEA_HepaRG_EZR: Life Technologies and Expression Analysis (LTEA) Assay for Ezrin (EZR) using HepaRG (AID 2283491). The method in brief:
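Gain or loss of EZR mRNA is scored relative to 0.5% DMSO in human HepaRG cultures treated 48 h with test chemicals in duplicate, eight half-log concentrations from 100 uM.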

Read-out in experiment [3]: Cytochrome P450 3A7 (Homo sapiens) (UniProt P24462)
Briefly: LTEA_HepaRG_CYP3A7: Life Technologies and Expression Analysis (LTEA) Assay for CYP3A7 using HepaRG (AID 2283492). The method in brief:
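Cells were thawed, plated, cultured 48 h, then treated for a further 48 h with chemicals (eight-point half-log series from 100 uM, 0.5% DMSO). RNA was isolated and CYP3A7 expression quantified by qRT-PCR normalised to ACTB, GAPDH and POLR2A.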

Read-out in the next experiment: CYP3A5 (gene 1577)
Briefly: LTEA_HepaRG_CYP3A5: Life Technologies and Expression Analysis (LTEA) Assay for CYP3A5 using HepaRG (AID 2283493). The method in brief:
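mRNA induction or loss of CYP3A5 assessed in HepaRG after 48 h dosing, 100 uM top concentration, duplicate wells; TaqMan qRT-PCR with ACTB, GAPDH, POLR2A normalization; 0.5% DMSO as negative control.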

Read-out in experiment [4]: Fatty Acid-Binding Protein 1 (FABP1), FABP1 (gene 2168)
Briefly: LTEA_HepaRG_FABP1: Life Technologies and Expression Analysis (LTEA) Assay for Fatty Acid-Binding Protein 1 (FABP1) using HepaRG (AID 2283494). The method in brief:
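Differentiated human HepaRG cells were exposed in duplicate for 48 h in serum-free induction medium to 8-point half-log concentration series topping at 100 uM in 0.5% DMSO. FABP1 mRNA measured by TaqMan qRT-PCR, normalized to ACTB/GAPDH/POLR2A; bidirectional fit versus DMSO.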

Read-out in experiment [5]: Cytochrome P450 4A22 (Homo sapiens) (UniProt Q5TCH4)
Briefly: LTEA_HepaRG_CYP4A22: Life Technologies and Expression Analysis (LTEA) Assay for Cytochrome P450 4A22 (CYP4A22) using HepaRG (AID 2283495). In outline:
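Cryopreserved HepaRG cells, plated and cultured 48 h, then switched to serum-free induction medium and treated 48 h (duplicates, up to 100 uM, half-log steps, 0.5% DMSO). Expression change of CYP4A22 was fitted bidirectionally against vehicle.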

Read-out in experiment [6]: Glutathione S-Transferase (GSTA2), GSTA2 (gene 2939)
Briefly: LTEA_HepaRG_GSTA2: Life Technologies and Expression Analysis (LTEA) Assay for Glutathione S-Transferase (GSTA2) using HepaRG (AID 2283497). In outline: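 Human HepaRG cells, plated 48 h, then exposed in serum-free induction medium for 48 h to eight half-log concentrations up to 100 uM in 0.5% DMSO, duplicate. GSTA2 mRNA by qRT-PCR, normalized to ACTB/GAPDH/POLR2A; bidirectional fit versus DMSO.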

Read-out in experiment [7]: Glutamate-cysteine ligase catalytic (GCLC), GCLC (gene 2729)
Briefly: LTEA_HepaRG_GCLC: Life Technologies and Expression Analysis (LTEA) Assay for Glutamate-cysteine ligase catalytic (GCLC) using HepaRG (AID 2283498). The method in brief:
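Differentiated human HepaRG cells, plated 48 h then switched to serum-free induction medium, were exposed in duplicate for 48 h to 8 half-log concentrations topping at 100 uM in 0.5% DMSO. GCLC mRNA was quantified by qRT-PCR against ACTB, GAPDH and POLR2A.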

Read-out in experiment [8]: growth arrest and DNA damage 45 (GADD45G), GADD45G (gene 10912)
Briefly: LTEA_HepaRG_GADD45G: Life Technologies and Expression Analysis (LTEA) Assay for growth arrest and DNA damage 45 (GADD45G) using HepaRG (AID 2283499). In outline: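 Human hepatic HepaRG line treated 48 h with chemicals (eight concentrations, half-log steps from 100 uM); transcript induction or repression of GADD45G scored by qRT-PCR versus DMSO vehicle.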

Read-out in experiment [9]: Glutamate-cysteine ligase regulatory (GCLM), GCLM (gene 2730)
Briefly: LTEA_HepaRG_GCLM: Life Technologies and Expression Analysis (LTEA) Assay for Glutamate-cysteine ligase regulatory (GCLM) using HepaRG (AID 2283500). The method in brief:
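Human liver HepaRG cultures receive test chemicals for 48 hours at up to 100 uM in 0.5% DMSO. GCLM expression is measured by qRT-PCR and analysed for increases or decreases against vehicle.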

Read-out in experiment [10]: Glutathione S-transferase M3 (GSTM3), GSTM3 (gene 2947)
Briefly: LTEA_HepaRG_GSTM3: Life Technologies and Expression Analysis (LTEA) Assay for Glutathione S-transferase M3 (GSTM3) using HepaRG (AID 2283501). In outline: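 Changes in GSTM3 expression, an oxidative-stress marker, were scored by bidirectional curve fitting against 0.5% DMSO vehicle. Human HepaRG cultures received chemicals for 48 h in duplicate, highest concentration 100 uM with half-log dilutions.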

Read-out in experiment [11]: Heat shock 70 kDa protein 1 (HSPA1A), gene 3303
Briefly: LTEA_HepaRG_HSPA1A: Life Technologies and Expression Analysis (LTEA) Assay for Heat shock 70 kDa protein 1 (HSPA1A) using HepaRG (AID 2283502). In outline: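 HSPA1A induction in human HepaRG liver cells is measured after 48 h of chemical treatment (100 uM maximum, 0.5% DMSO vehicle). Expression comes from qRT-PCR normalized to endogenous controls.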

Read-out in experiment [12]: Hypoxia-inducible factor 1-alpha (Homo sapiens) (UniProt Q16665)
Briefly: LTEA_HepaRG_HIF1A: Life Technologies and Expression Analysis (LTEA) Assay for Hypoxia-inducible factor 1 (HIF1A) Trancription factor using HepaRG (AID 2283503). The method in brief:
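HepaRG, 48 h exposure, 8-pt half-log series from 100 uM, 0.5% DMSO vehicle, duplicates. Readout: HIF1A transcript by qRT-PCR (Fluidigm array), housekeeping-normalised. Bidirectional curve fit vs DMSO baseline.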

Read-out in experiment [13]: 3-Hydroxy-3-Methylglutaryl-CoA Synthase 2 (HMGCS2), HMGCS2 (gene 3158)
Briefly: LTEA_HepaRG_HMGCS2: Life Technologies and Expression Analysis (LTEA) Assay for 3-Hydroxy-3-Methylglutaryl-CoA Synthase 2 (HMGCS2) using HepaRG (AID 2283504). The method in brief:
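Expression of HMGCS2 in human HepaRG liver cells is measured by qRT-PCR 48 h after dosing (highest 100 uM, half-log series, 0.5% DMSO). Values come from bidirectional concentration-response fitting with DMSO as baseline.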

Read-out in another experiment: HGF (gene 3082)
Briefly: LTEA_HepaRG_HGF: Life Technologies and Expression Analysis (LTEA) Assay for Hepatocyte Growth Facto (HGF) using HepaRG (AID 2283505). The method in brief:
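Gain or loss of HGF mRNA in human HepaRG liver cells after 48 h chemical exposure; eight concentrations up to 100 uM with 0.5% DMSO vehicle, quantified by TaqMan qRT-PCR.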

Read-out in experiment [14]: Insulin Like Growth Factor 1 (IGF1), IGF1 (gene 3479)
Briefly: LTEA_HepaRG_IGF1: Life Technologies and Expression Analysis (LTEA) Assay for Insulin Like Growth Factor 1 (IGF1) using HepaRG (AID 2283506). The method in brief:
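Using human HepaRG liver cells, IGF1 transcript induction or suppression is measured 48 h after dosing across eight concentrations capped at 100 uM. Values derive from bidirectional concentration-response fitting with DMSO as baseline.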

Read-out in experiment [15]: Intercellular Adhesion Molecule 1 (ICAM1), ICAM1 (gene 3383)
Briefly: LTEA_HepaRG_ICAM1: Life Technologies and Expression Analysis (LTEA) Assay for Intercellular Adhesion Molecule 1 (ICAM1) using HepaRG (AID 2283507). In outline:
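Gain or loss of transcript in HepaRG hepatic cells is quantified by qRT-PCR after 48 h chemical exposure (up to 100 uM, half-log steps), with DMSO as baseline.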

Read-out in experiment [16]: Insulin-like growth factor-binding protein 1 (IGFBP1), IGFBP1 (gene 3484)
Briefly: LTEA_HepaRG_IGFBP1: Life Technologies and Expression Analysis (LTEA) Assay for Insulin-like growth factor-binding protein 1 (IGFBP1) using HepaRG (AID 2283508). In outline:
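mRNA induction or loss was quantified by qRT-PCR after 48 h chemical exposure of human HepaRG cells, with 0.5% DMSO as vehicle and baseline. Concentration-response over eight points up to 100 uM.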

Read-out in experiment [17]: Cytochrome P450 7A1 (Homo sapiens) (UniProt P22680)
Briefly: LTEA_HepaRG_CYP7A1: Life Technologies and Expression Analysis (LTEA) Assay for Cytochrome P450 7A1 (CYP7A1) using HepaRG (AID 2283496). In outline:
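Gene expression endpoint in human HepaRG liver cells treated for 48 h with test chemicals (up to 100 uM, 0.5% DMSO). Values come from bidirectional concentration-response fitting versus DMSO.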

Read-out in experiment [18]: Interleukin 6 (IL6), IL6 (gene 3569)
Briefly: LTEA_HepaRG_IL6: Life Technologies and Expression Analysis (LTEA) Assay for Interleukin 6 (IL6) using HepaRG (AID 2283509). The method in brief: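 Differentiated human HepaRG cells, plated 48 h then switched to serum-free induction medium, were exposed in duplicate for 48 h to eight half-log concentrations up to 100 uM in 0.5% DMSO. IL6 mRNA measured by qRT-PCR, normalized to ACTB/GAPDH/POLR2A.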

Active and inactive are the calls of the source. The calls were made as follows: active = hit-call score of the fitted dose curve at least 0.9, where 1 is the maximum; inactive = score below 0.9.

Cytochrome P450 3A7 (Homo sapiens), sequence (P24462 whole entry, looked up): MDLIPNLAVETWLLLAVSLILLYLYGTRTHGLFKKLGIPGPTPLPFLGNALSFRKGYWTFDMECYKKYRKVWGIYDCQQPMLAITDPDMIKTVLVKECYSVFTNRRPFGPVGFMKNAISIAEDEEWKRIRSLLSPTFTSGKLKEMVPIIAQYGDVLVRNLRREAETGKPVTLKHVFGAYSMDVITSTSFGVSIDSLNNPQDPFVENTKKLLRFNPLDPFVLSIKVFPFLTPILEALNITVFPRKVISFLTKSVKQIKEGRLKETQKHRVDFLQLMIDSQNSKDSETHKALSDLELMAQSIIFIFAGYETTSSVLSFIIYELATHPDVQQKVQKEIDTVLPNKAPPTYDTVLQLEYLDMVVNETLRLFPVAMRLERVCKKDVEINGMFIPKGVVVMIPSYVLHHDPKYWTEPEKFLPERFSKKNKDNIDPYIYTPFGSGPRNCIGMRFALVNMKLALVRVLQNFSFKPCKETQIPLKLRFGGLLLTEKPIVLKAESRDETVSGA
Hypoxia-inducible factor 1-alpha (Homo sapiens), sequence (Q16665 whole entry, looked up): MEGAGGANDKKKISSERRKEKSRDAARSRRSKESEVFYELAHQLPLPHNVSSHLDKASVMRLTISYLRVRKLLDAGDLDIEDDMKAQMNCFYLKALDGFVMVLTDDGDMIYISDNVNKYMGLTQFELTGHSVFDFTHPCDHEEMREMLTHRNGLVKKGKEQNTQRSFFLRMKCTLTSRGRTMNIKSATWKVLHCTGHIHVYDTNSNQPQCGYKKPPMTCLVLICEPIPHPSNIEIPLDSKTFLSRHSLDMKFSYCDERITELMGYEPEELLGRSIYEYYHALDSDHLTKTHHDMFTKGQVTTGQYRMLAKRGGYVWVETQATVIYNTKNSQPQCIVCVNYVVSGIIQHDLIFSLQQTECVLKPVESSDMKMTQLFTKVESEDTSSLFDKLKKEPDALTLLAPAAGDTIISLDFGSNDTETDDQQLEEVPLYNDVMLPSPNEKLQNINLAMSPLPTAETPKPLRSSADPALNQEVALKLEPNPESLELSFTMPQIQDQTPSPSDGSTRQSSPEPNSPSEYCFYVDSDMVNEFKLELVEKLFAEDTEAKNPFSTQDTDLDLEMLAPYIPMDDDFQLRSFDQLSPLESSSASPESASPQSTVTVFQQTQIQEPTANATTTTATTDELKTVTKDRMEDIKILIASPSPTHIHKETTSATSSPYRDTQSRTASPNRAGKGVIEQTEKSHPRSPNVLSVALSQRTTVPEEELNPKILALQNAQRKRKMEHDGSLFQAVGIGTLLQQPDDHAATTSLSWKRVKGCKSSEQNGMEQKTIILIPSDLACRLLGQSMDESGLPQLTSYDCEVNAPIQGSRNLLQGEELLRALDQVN

As for `c1ccc(C[n+]2cccc3ccccc32)cc1`, the molecule was called inactive (in experiment [1]; with CYP3A5 (gene 1577); in [10]; in experiment [12]; in the experiment with HGF (gene 3082)). In addition, the AC50 (in general, the concentration giving half of the maximal activity seen) in experiment [2] was 14.7 µM (active); in [3], 31.7 µM (active); in experiment [4] it was 31.7 µM (active); in experiment [5], 22.6 µM (active); in experiment [6], 75 µM (active); in experiment [7], 85.9 µM (active). Moreover, the AC50 in experiment [8] was 43.6 µM (active); in experiment [9] it was 62.7 µM (active); in experiment [11], 22.8 µM (active); in experiment [13], 31 µM (active); in experiment [14] it was 20.7 µM (active); in experiment [15], 70.8 µM (active). In addition, in experiment [16], the half-maximal activity concentration (AC50) is 34.6 µM (active).

In the case of `CC(C)(O)c1ccc(CNC(=O)c2cccnc2Oc2ccc3nonc3c2)cc1`, the molecule was classed as inactive (in experiment [1]; in [2]; in the experiment with CYP3A5 (gene 1577); in experiment [4]; in experiment [5]; in experiment [17]). Also, the molecule was called inactive in experiment [6], in experiment [7], in [8], in experiment [9], in [10] and in [11]. Also, the molecule was classed as inactive in experiment [12], in experiment [13], in experiment [15], in [16] and in experiment [18]. For the same molecule, the AC50 was 6.62 µM (active) in experiment [3] and 22.7 µM (active) in experiment [14].

Regarding `CCCCCCCCN(C)CCCCCCCC`, the molecule was called inactive (in experiment [1]; in experiment [2]; in experiment [3]; with CYP3A5 (gene 1577); in experiment [4]; in experiment [5]). Moreover, the molecule was classed as inactive in experiment [6], in [7], in experiment [8], in [9], in experiment [10] and in experiment [11]. The result in [12], in experiment [13], in experiment [14], in experiment [15], in [16] and in experiment [18] was inactive.

With `O=C(OCCCCCCOC(=O)c1ccccc1)c1ccccc1`, the call (in [1]; in experiment [2]; in experiment [3]; with CYP3A5 (gene 1577); in experiment [4]; in experiment [5]) was inactive. The call in experiment [17], in experiment [6], in [7], in experiment [8], in [9] and in experiment [10] was inactive. Also, the molecule was called inactive (in experiment [11]; in experiment [12]; in [13]; in the experiment with HGF (gene 3082); in experiment [14]; in [15]). Besides, the call in experiment [16] and in experiment [18] was inactive.

For `CCCCCCCCOc1ccc(C(=O)c2ccccc2)c(O)c1`, the molecule was called inactive (in experiment [1]; in experiment [2]; in experiment [3]; with CYP3A5 (gene 1577); in [4]; in [5]). Also, the call in experiment [6], in [7], in [8], in [9], in experiment [10] and in experiment [11] was inactive. In addition, the molecule was called inactive (in [12]; in experiment [13]; in the experiment with HGF (gene 3082); in [14]; in experiment [15]; in experiment [16]). Besides, the call in [18] was inactive.
